Source: PubChem
TRHR ag = activates the human TRH receptor; P34981; TRHR cells, calcium flux fluo-8, FDSS agonist mode; activation, % at 2 µM; 360,000 tested, 0.18% active; AID 493084
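Agonist-mode FDSS calcium read (Ex 480/Em 530, 1 s cycles) in 1536-well TRHR cells with fluo-8 dye, after 10-cycle baseline and 23 nL compound addition; TRH at EC20 (10 nM final) added afterwards for the enhancer phase.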
D1 ag = human D1 receptor agonism; P21728; HEK293 T-REx D1 cells, calcium flux, agonist mode; activation, % at 2 µM; 360,000 tested, 1% active
Target sequence (P21728 whole entry, looked up): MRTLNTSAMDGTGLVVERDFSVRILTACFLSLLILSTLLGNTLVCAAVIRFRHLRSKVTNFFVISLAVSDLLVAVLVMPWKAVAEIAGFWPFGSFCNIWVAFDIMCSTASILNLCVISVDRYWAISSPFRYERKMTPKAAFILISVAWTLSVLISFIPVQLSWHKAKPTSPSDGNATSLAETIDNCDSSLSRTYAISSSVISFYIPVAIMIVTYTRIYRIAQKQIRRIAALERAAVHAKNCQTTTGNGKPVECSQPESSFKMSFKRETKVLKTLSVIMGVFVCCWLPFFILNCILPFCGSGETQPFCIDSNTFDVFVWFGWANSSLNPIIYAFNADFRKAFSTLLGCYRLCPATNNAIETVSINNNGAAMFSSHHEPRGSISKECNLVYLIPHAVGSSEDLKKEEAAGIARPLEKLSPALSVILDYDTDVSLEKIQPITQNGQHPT
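Agonism was scored from calcium flux recorded over 180 s (1 read/s) after pintool compound addition, following a 10-cycle baseline. Cells were inducible force-coupled HEK293 TREx D1, plated overnight at 30 C and loaded with no-wash calcium dye.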
D1 antag = antagonists of human D1 dopamine receptor; P21728; HEK293 TREx D1 cells, calcium flux, dopamine EC80; hits give low values; activity change, negative = inhibition, % at 10 µM; 360,000 tested, 3.2% active; AID 504652; in the data active means activity change below about -30%
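Using tetracycline-induced force-coupled D1 Hek293 cells and a calcium dye, signals were followed for 180 s after compound, then for 180 s after EC80 dopamine, to detect inhibitors.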
D1 potentiator = potentiators of human D1 dopamine receptor; AID 504651; 360,000 tested, 0.036% active; potentiation, % at 10 µM; P21728; HEK293 TREx D1 cells, calcium flux, dopamine EC20 potentiation; in the data active means potentiation above about 30%
TRHR enhancer = TRH receptor (human) allosteric enhancement | 360,000 tested, 0.66% active | TRHR cells, fluo-8 calcium fluorescence, EC20 TRH enhancement | enhancement, % at 2 µM | P34981; in the data active means enhancement above about 30%
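Enhancer read-out: after compound pinning and an initial kinetic agonist-mode read, an EC20 of TRH (10 nM final) was injected and fluo-8 calcium signal (Ex 480/Em 530) followed at 1 s/cycle for 100 cycles in TRHR-expressing cells.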
Each line names hits and unclear results; the compound was inactive in the other large screens. An excerpt weighted towards active compounds, which were near 4.7% of everything screened. Unless noted, no stated cut-off is given here; in the data, active means activation above about 30%; inactive means the rest.

COc1ccc(C)cc1-n1nnnc1SCC(=O)NC(=O)NCc1ccco1	D1 antag -37
COc1ccc(S(=O)(=O)N2CCC(N3CCN(c4ccccc4OC)CC3)CC2)cc1	none
CNC(=O)/C(C#N)=C\c1ccc(CNS(=O)(=O)c2ccc(Cl)cc2)o1	D1 antag -69.0
O=C(N/N=C/c1ccc([N+](=O)[O-])cc1)c1ccc(NS(=O)(=O)c2cccs2)cc1	none
CCc1cc2c(=O)[nH]c(Cc3ccccc3)nc2s1	none
Cc1ccc(CNC(=O)C2COc3ccccc3C2)cc1 (configuration not stated)	none
Cc1cccc(-c2nc(SCC(=O)Nc3ccc4c(c3)OCO4)c(-c3ccccc3)[nH]2)c1	none
Cc1cc(C)cc(NC(=O)Cn2cc3c(n2)CCCCC3)c1	D1 ag 51.1
Cc1nc2sc(C(=O)Nc3ccc(F)cc3)c(N)c2c(-c2ccc(Br)cc2)c1C(=O)Nc1ccc(Cl)cc1	none
Cn1c(=O)n(CC#N)c2ccccc21	none
Cc1ccc(CNC(=O)CCNS(=O)(=O)c2ccc3c(c2)CCCC(=O)N3)cc1	none
O=[N+]([O-])c1ccc(NC(=S)NCCc2ccc(F)cc2)cc1	none
COc1cccc(N(CC(=O)Nc2cccc(C(C)=O)c2)S(C)(=O)=O)c1	none
CCOC(=O)Cn1cc(/C=C(\C#N)C(=O)N2CCOCC2)c2ccccc21	none
CCC(=O)Nc1cccc(C(=O)OCC(=O)c2ccccc2Cl)c1	D1 antag -36.5
COc1cccc(CNC(=O)CCc2cn(Cc3ccccc3Cl)c3ccccc23)c1	D1 ag 33
CC1=C(C(=O)OCc2ccccc2)C(c2cccc(Cl)c2Cl)NC(=O)N1CCCCCC(=O)O (configuration not stated)	D1 antag -32.8
Cc1csc(NC(=O)c2cc3c(s2)CCCC3)n1	D1 antag -43.8
CCOC(=O)C1(C)C=C(Nc2ccc(OC)cc2)C(=O)N1c1ccccc1 (configuration not stated)	D1 antag -42.3
COc1cc(CNCCSc2nnnn2C)ccc1OCc1ccc(C)cc1	none
O=C(OCC(=O)N1CCN(C(=O)c2ccco2)CC1)c1ccc(S(=O)(=O)N2CCCCC2)cc1	D1 antag -57.5
CCOc1ccc(S(=O)(=O)NCCc2csc(-c3ccc(Cl)cc3)n2)cc1	none
COc1ccc(C(=O)NNC(=O)CN2CCC(n3nnc4cc(F)ccc43)CC2)cc1	D1 antag -34.3
CCc1cc2c(SCc3ccc(C(=O)OC)o3)ncnc2s1	D1 antag -32
Cc1ccc(-n2c(SCC(=O)OC(C)C)nnc2-c2ccncc2)cc1	D1 ag 38.1
C=CCN=c1scc(C)n1/N=C/c1ccc(O)c(O)c1	D1 antag -50.4
CCOC(=O)c1c(CSC(=N)N)n(-c2ccc(C)cc2)c2cc(Br)c(OC(C)=O)cc12	D1 ag 39.4
COc1ccccc1C(=O)Nc1c(C(=O)N2CCN(c3ccc(F)cc3)CC2)oc2ccccc12	none
CC(C)N(C)Cc1cn(C)nc1-c1ccc(Oc2ccccc2)cc1	TRHR enhancer 36
CC(C)Nc1nc(Oc2cccc(Cl)c2Cl)cc(C(F)(F)F)n1	D1 antag -32
Cc1cc(C(=O)N2CCCC(Nc3ccccc3)C2)c2ccc(F)cc2n1 (configuration not stated)	D1 antag -33
CCN(CC)S(=O)(=O)c1cccc(-c2nnc(SCCCC(=O)c3ccccc3)o2)c1	none
CCOc1ccccc1C1CC(=O)Nc2cc3c(cc21)OCO3 (configuration not stated)	none
COc1ccc(NC(=O)CN2C(=O)C(C)(C)c3cc(S(=O)(=O)N4CCCCC4)ccc32)cc1Cl	none
COc1cc(/C=C2/SC(=S)N(Cc3ccccc3)C2=O)cc(Cl)c1O	TRHR ag 158.7, D1 ag 474.2, TRHR enhancer 91.9
COc1ccc(-n2c(C)nc(=O)c(-c3ccccc3)c2C)cc1	none
CN(CC(=O)Nc1ccc(S(=O)(=O)N2CCCC2)cc1)Cc1c(F)cccc1Cl	D1 antag -32
CC12CCC(C(=O)N(CC(=O)O)C1=O)C2(C)C (configuration not stated)	D1 antag -52
CC(C)n1cc(/C=C2/NC(=O)N(c3cccc(Cl)c3)C2=O)c2ccccc21	D1 antag -53.1
Cc1ccccc1NC(=O)c1sc2nc(-c3ccncc3)ccc2c1N	D1 ag 47.8
CC(C)CN1CCC(=O)N([C@H](CSc2ccc(Br)cc2)Cc2ccccc2)CC1	D1 antag -50
CC(=O)C1=C(O)C(=O)N(c2cccc(C(=O)O)c2)C1c1ccccc1F (configuration not stated)	D1 antag -87.1
O=C(Nc1ccc(F)cc1)c1sc(Cl)nc1-c1ccccc1	none
CSCCC(NS(=O)(=O)c1ccc2c(c1)oc(=O)n2C)C(=O)Nc1ccc(F)c(Cl)c1 (configuration not stated)	none
Cc1nn(-c2cc(C(F)(F)F)ccc2Cl)c2nc(C(Cl)(Cl)Cl)[nH]c(=O)c12	D1 antag -37.7
CCCCCn1cc2c(c1-c1ccccc1Br)c(=O)n(C)c(=O)n2C	none
CN(Cc1ccccc1)C(=O)c1nn2cccnc2c1Cl	none
CN(C)C(=O)CSc1nnc2sc3ccccc3n12	none
CC(C)CCN(CCC(C)C)CC(O)Cn1c2ccccc2c(=O)c2ccccc21 (configuration not stated)	none
O=C(NC1CCN(Cc2cccc([N+](=O)[O-])c2)CC1)c1ccccc1	D1 antag -57
O=c1c2c([N+](=O)[O-])cc([N+](=O)[O-])cc2sn1Cc1ccccc1	D1 ag 51
CCc1ccc(S(=O)(=O)c2nnn3c2nc(NCc2cccs2)c2sccc23)cc1	none
Cc1ccc(C(C(=O)NC2CCCC2)N(Cc2ccco2)C(=O)CCC(=O)Nc2cc(C)on2)cc1 (configuration not stated)	D1 antag -31.5
O=[N+]([O-])c1ccc(Nc2ccc3ccccc3c2)nc1	D1 antag -34
COc1cc2ccccc2cc1C(=O)OCC(=O)NC1CCS(=O)(=O)C1 (configuration not stated)	D1 antag -33.5
CC(/C=N/NC(=O)c1ccc(Cn2cc([N+](=O)[O-])cn2)o1)=C\c1ccccc1	none
COc1ccc(N2Cc3cccc(C(=O)Nc4ccc(C)c(C)c4)c3C2=O)cc1	none
